# Source: PubChem
# Rpn11 inh: Rpn11 (human) deubiquitinase inhibition; O00487; human 26S proteasome, Ub4-pepOG fluorescence polarization; 20S core pre-blocked with epoxomicin; inhibition, % at 20 µM; 360,000 tested, 0.59% active; AID 588493;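 active = inhibition at 20 µM, scaled to each plate's controls, above about 33%, limit read from the data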
# Myeloid diff 2: promotes myeloid progenitor differentiation; ER-HoxA9 myeloid progenitors, lysozyme-GFP differentiation, flow cytometry; calls only at 10 µM; 360,000 tested, 1% active; AID 624256;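 active = normalized GFP-positive differentiation at or above the plate's own cutoff, the solvent-only control mean plus 3 SD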;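 also: cells exposed to compound for four days before flow analysis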
# HNF4A DNA FP: change in binding of human HNF4 alpha to DNA | P41235 | HNF4a-FITC DNA binding, fluorescence polarization, 1 h | activity change, % at 10 µM | 360,000 tested, 0.3% active; in the data active = activity change above about 30%, passing the limit was not always enough
# TPT1 inh: C. albicans TPT1 enzyme inhibition | recombinant caTPT1, FP RNA substrate dephosphorylation | inhibition, % at 5 µM | 300,000 tested, 0.81% active;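 active = inhibition above the mean of all tested compounds plus 3 SD, set per screening campaign, cut at about 24% in these data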
# caTPT1 confirm: confirmation of Candida albicans TPT1 inhibitors. shares compounds with TPT1 inh. recombinant caTPT1, fluorescence polarization, RNase T1 coupled. inhibition, % at 5 µM. 2,400 tested, 74% active;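 active = inhibition above the primary screen limit, the mean inhibition of all tested compounds plus 3 SD, cut at about 25% in these data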
# RNase T1 inh: blocks Aspergillus oryzae RNase T1, a TPT1 counter-screen; shares compounds with TPT1 inh; RNase T1 cleavage, fluorescence polarization, 1536-well; inhibition, % at 5 µM; AID 2153; 2,400 tested, 83% active;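 active = inhibition above the solvent-only control well mean plus 3 SD, limit set per screening run, cut at about 23% in these data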;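 also: inhibitors block cleavage so intact labeled substrate keeps polarization high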
# Rpn11 inh conf: Rpn11 inhibition confirmation, single concentration | 1,900 tested, 29% active | shares compounds with Rpn11 inh | inhibition, % at 20 µM | purified human 26S proteasome, Ub4-pepOG fluorescence polarization; proteasome pretreated with epoxomicin
# MMP-2 counter: blocks human MMP-2, flagging nonselective RPN11 hits. 1,900 tested, 4% active. inhibition, % at 20 µM. recombinant MMP-2, FRET peptide cleavage fluorescence. shares compounds with Rpn11 inh. AID 602330;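 also: human MMP-2 activated beforehand with APMA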
# Target sequence (P08253 whole entry, looked up): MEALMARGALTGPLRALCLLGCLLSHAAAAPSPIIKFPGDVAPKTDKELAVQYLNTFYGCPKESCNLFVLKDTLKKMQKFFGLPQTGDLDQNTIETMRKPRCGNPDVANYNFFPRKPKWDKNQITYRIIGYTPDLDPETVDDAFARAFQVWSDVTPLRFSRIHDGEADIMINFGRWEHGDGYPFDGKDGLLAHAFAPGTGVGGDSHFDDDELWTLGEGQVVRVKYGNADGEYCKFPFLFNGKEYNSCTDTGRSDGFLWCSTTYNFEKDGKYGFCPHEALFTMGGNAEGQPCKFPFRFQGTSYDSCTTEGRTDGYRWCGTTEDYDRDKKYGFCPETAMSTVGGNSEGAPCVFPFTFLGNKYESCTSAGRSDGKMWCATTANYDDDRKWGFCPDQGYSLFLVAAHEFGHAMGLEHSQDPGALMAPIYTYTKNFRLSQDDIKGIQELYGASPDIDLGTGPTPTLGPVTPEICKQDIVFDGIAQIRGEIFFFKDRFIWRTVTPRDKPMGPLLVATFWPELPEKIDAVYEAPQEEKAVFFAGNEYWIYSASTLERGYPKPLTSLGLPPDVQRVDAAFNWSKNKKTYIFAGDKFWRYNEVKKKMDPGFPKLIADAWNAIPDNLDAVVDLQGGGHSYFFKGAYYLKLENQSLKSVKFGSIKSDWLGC
# Thrombin inh: blocks bovine thrombin, flagging nonselective RPN11 hits; 1,900 tested, 13% active; AID 602333; shares compounds with Rpn11 inh; bovine thrombin cleavage of Ub4-pepOG, fluorescence polarization; inhibition, % at 20 µM;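 active = mean inhibition at least 40% at 20 µM, or signal 3 deviations below plate average, so some actives read negative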
# Hits are given with their value; n = inactive; x = no result shown; + = active, no number. Sampled rows, rich in hits. Any-hit rate of the full collection: about 2.1%. Rule as the data show it, unless noted: active = inhibition above about 40%; inactive = the rest.
SMILES,Rpn11 inh,Myeloid diff 2,HNF4A DNA FP,TPT1 inh,caTPT1 confirm,RNase T1 inh,Rpn11 inh conf,MMP-2 counter,Thrombin inh
CCN=c1scc(-c2ccc(F)cc2)n1/N=C/c1ccccn1,n,n,n,n,x,x,x,x,x
CN1CCc2nc(NC(=O)c3cccc(OC(F)F)c3)sc2C1,50.7,n,48.5,60.1,25.8,32.9,n,n,n
O=C(CSc1nc2cc(Cl)ccc2s1)c1cc2ccccc2o1,55.3,n,n,78.0,n,26.8,45.4,n,n
COc1cc(C(=O)COC(=O)c2cnc(C)cn2)ccc1OC(F)F,n,n,n,n,x,x,x,x,x
Cc1ccccc1N=C1NC(=O)/C(=C/c2cccn2C)S1,54.5,n,n,37.9,28.5,38.8,n,n,43.9
COc1cc(NC2=Nc3cccc4cccc2c34)cc(OC)c1OC,41.8,n,n,31.4,32.1,43.4,n,n,n
CN(C)S(=O)(=O)c1cccc(-c2nn(-c3ccccc3)cc2/C=C2\SC(=S)NC2=O)c1,86.5,n,58.5,74.7,n,32.9,n,n,n
COc1ccc(-n2c(SCC(=O)Nc3ccccc3)nc(O)cc2=O)cc1,n,n,n,n,x,x,x,x,x
O=C(N/N=C/c1sc(=O)n(-c2ccccc2)c1Cl)c1ccncc1,57.0,n,n,32.3,69.2,81.2,n,n,n
O=C(C1=C(O)C(=O)N(c2ncccn2)C1c1ccc(Cl)c(Cl)c1)c1ccco1 (stereo not given),41.4,n,n,27.8,30.0,39.5,n,n,n
CSc1nsc(/C=C/Nc2ccc(F)cc2F)c1C#N,54.6,+,42.1,54.1,72.1,89.0,n,n,n
Nc1nc(SCc2ccccc2)c2ncn(C3CCCCC3)c2n1,n,n,n,x,x,x,x,x,x
COc1cccc(OC2OC3COC(C)(C)OC3C(O)C2NC(C)=O)c1 (stereo not given),n,n,n,n,x,x,x,x,x
CCN(CCO)c1ccc(N=Nc2cc(C)[nH]n2)cc1,70.3,n,47.0,25.3,33.6,42.4,42.1,n,n
COC(=O)CN(C)C(=O)c1cccc(OC2CCN(S(=O)(=O)N(C)C)CC2)c1,n,n,n,n,x,x,x,x,x
O=C(CSc1nnc(CNC(=O)c2ccccc2F)o1)c1ccccc1,n,n,n,n,x,x,x,x,x
COC(=O)c1cc(NC(=O)Cn2c(=O)oc3ccccc32)cc(C(=O)OC)c1,n,x,n,n,x,x,x,x,x
COc1ccc2o/c(=N/NC(=O)c3cccs3)c(C(N)=O)cc2c1,44.4,n,n,51.6,67.6,78.7,70.2,n,43.1
CCCCCC/C(C)=C1/SC(=S)NC1=O,47.6,n,n,51.2,n,n,n,n,n
COC(=O)c1ccc(N2NC(=O)/C(=C/c3cc(OC)c(O)c(OC)c3)C2=O)cc1,53.9,x,n,102.9,99.0,121.2,62.4,n,n
COc1ccc(Nc2ccccc2N)cc1,52.5,+,n,36.6,27.1,35.1,n,n,n
N=C1/C(=C/c2ccc(-c3cccc(C(=O)O)c3)o2)C(=O)N=C2SC=C(c3ccccc3)N12,132.1,n,n,73.7,83.7,91.5,151.8,n,50.7
COc1cc(Nc2ccn3nc(-c4ccc(F)cc4)cc3n2)cc(OC)c1OC,n,n,n,x,x,x,x,x,x
CC[n+]1ccc(/C=C2\Sc3ccccc3N2CCCS(=O)(=O)[O-])c2ccccc21,32.6,n,n,31.0,n,n,n,n,n
NS(=O)(=O)c1ccc(Nc2ccc([N+](=O)[O-])c3nonc23)cc1,56.2,n,n,38.3,47.7,61.9,44.5,n,n
SMILES,Rpn11 inh,Myeloid diff 2,HNF4A DNA FP,TPT1 inh,caTPT1 confirm,RNase T1 inh,Rpn11 inh conf,MMP-2 counter,Thrombin inh
COc1ccc(N=C2NC(=O)/C(=C/c3ccc(O)c(OC)c3)S2)cc1,145.3,n,n,31.5,43.8,51.8,49.3,n,68.0
COC(=O)c1c(C)[nH]c(C=O)c1-c1ccccc1,n,n,n,n,x,x,x,x,x
CN(C)/C(=N\S(=O)(=O)c1ccc(Cl)cc1)c1ccc(F)cc1,n,n,n,n,x,x,x,x,x
C=CCNC(=O)NC(=O)COC(=O)/C=C/c1cccc([N+](=O)[O-])c1,n,n,n,n,x,x,x,x,x
COCCn1c(SCc2nc3sc(C(=O)OC)c(C)c3c(=O)[nH]2)nc2ccccc21,49.8,n,n,25.9,n,33.0,n,n,n
COc1cccc(NC2=Nc3cccc4cccc2c34)c1,45.2,n,n,24.8,34.9,44.4,44.3,n,n
COc1cc(/C=C2/C(=O)NN(c3ccc(Cl)cc3)C2=O)cc(Br)c1O,68.2,n,n,66.8,112.5,123.2,193.5,n,79.4
Cc1cc(C(=O)O)ccc1-n1c(C)cc(C=C2C(=O)c3ccccc3C2=O)c1C,43.5,x,n,58.9,51.3,62.9,n,n,n
O=C(CSc1nc2ccccc2c(=O)[nH]1)Nc1ccc(S(=O)(=O)N2CCCC2)cc1,n,n,n,n,x,x,x,x,x
O=C(NCC(O)c1ccccc1)c1ccc(Cl)c(S(=O)(=O)N2CCCC2)c1 (stereo not given),n,n,n,n,x,x,x,x,x
CC(NC(=O)c1cc(COc2c(F)cccc2F)on1)c1cnn(-c2ccccc2)c1 (stereo not given),n,n,n,n,x,x,x,x,x
CC1C(=O)N(Cc2cn(Cc3ccco3)nn2)CCS(=O)(=O)N1Cc1ccc(-c2ccc(F)cc2Cl)cc1 (stereo not given),n,n,n,x,x,x,x,x,x
OCCNc1ncnc2c1cnn2Cc1ccccc1,n,n,n,x,x,x,x,x,x
Nc1ccc(Nc2ccccc2N)cc1,35.3,n,n,25.0,26.5,36.0,n,n,n
O=C(c1ccccc1NS(=O)(=O)c1ccc([N+](=O)[O-])cc1[N+](=O)[O-])N1O[C@@H]2C=C[C@H]1C2,n,n,n,x,x,x,x,x,x
CCCCn1c(O)c(/C=C/C=C/C=Nc2ccccc2)sc1=S,81.2,n,51.2,44.5,n,28.5,n,n,n
O=C(NC1CCS(=O)(=O)C1)C12CC3CC(CC(C3)C1)C2 (stereo not given),n,n,n,n,x,x,x,x,x
CCOC(=O)CN1C(=O)C(=O)N(Cc2ccccc2)C1=O,n,x,n,n,x,x,x,x,x
O=S(=O)(CC(CN1CCCC1)N1CCCC1)c1ccc2ccccc2c1 (stereo not given),n,n,n,n,x,x,x,x,x
COC(=O)c1sc2nc(CSc3ccc(Br)cc3)[nH]c(=O)c2c1C,76.5,n,n,35.5,26.4,36.3,50.3,n,n
C=CCn1c(C)cc(C)c(C#N)c1=O,n,n,n,n,x,x,x,x,x
O=C(NCc1ccco1)C1CCN(C(=O)c2cc3sccc3n2Cc2ccc(F)cc2)CC1,n,n,n,n,x,x,x,x,x
CC(c1ccccc1)n1c(-c2cccs2)nc2c(c(=O)c3ccccc3n2C)c1=O (stereo not given),n,n,n,n,x,x,x,x,x
Nc1c2c(nc3ccccc13)CSCC2,n,n,n,n,x,x,x,x,x
